SMN2 splice up: qHTS Assay for Enhancers of SMN2 Splice Variant Expression; Potency, µM (highest dose often 46.1 µM), inactives show top-dose activity change, positive = activation, usual class: activators; 210,000 tested, 2.8% active; HEK293 SMN2-luciferase splicing reporter, luminescence, 30-36 h; AID 1458, 2008; note: % of control where 0% means no effect; nearly all actives have a fitted effect of over 55% in size
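HEK293 cells carry an SMN2 […]–luciferase reporter in which exon 7 inclusion puts luciferase in frame. Cells were plated 10-12 h before compound addition, then incubated 30-36 h at 37C. ONE-Glo luminescence was read; sodium butyrate at 4.5 mM final served as control.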
Rab9 prom act: qHTS Assay for Rab9 Promoter Activators. Huh7 Rab9 promoter-luciferase reporter, luminescence, 24 h. Potency, µM (series often up to 9.22 µM), without a hit: at the top dose activation, negative = inhibition, hits mostly activators. 320,000 tested, 2.8% active; note: % of control where 0% means no effect; nearly all actives have a fitted effect of over 60% in size
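Cells were plated at 1500 per well in reduced-serum medium with 10% FBS and left 2 h. Compound in DMSO was then added for 24 h at 37 °C. Reporter signal was read by luminescence after 10 min with luciferase detection reagent.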
FLuc modulator: qHTS profiling assay for firefly luciferase inhibitor/activator using purifed enzyme and Km concentrations of substrates (counterscreen for miR-21 project); AID 588342, 2011; Potency, µM (doses to about 57.5 µM), for inactives: at the top dose activity change, negative = inhibition, usual class: inhibitors; Luciferin 4-monooxygenase (Photinus pyralis), P08659; purified FLuc, Km substrates, luminescence inhibition; 360,000 tested, 6.9% active;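 note: plate controls were vehicle for no effect and reference inhibitor for full effect; nearly all actives have a fitted effect of over 55% in size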
Target sequence (P08659 whole entry, looked up): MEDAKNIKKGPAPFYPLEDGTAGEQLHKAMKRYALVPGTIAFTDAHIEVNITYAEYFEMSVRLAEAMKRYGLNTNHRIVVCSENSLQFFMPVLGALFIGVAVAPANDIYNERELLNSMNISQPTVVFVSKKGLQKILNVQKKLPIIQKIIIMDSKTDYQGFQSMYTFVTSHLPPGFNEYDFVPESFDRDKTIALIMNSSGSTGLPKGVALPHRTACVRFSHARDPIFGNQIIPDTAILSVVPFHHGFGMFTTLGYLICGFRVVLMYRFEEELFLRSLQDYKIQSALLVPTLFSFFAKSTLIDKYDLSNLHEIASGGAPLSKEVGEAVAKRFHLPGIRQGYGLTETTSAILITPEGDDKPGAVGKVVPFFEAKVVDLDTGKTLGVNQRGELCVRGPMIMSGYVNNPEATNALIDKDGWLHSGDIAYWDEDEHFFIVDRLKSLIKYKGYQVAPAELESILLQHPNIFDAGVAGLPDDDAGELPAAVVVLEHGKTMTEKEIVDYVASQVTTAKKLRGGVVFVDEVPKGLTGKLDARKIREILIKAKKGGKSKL
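Purified P. pyralis luciferase (10nM final) with 10uM D-luciferin and 10uM ATP (Km levels) in 50mM Tris acetate pH 7.5, 10mM Mg acetate, 0.01% Tween-20, 0.05% BSA; qHTS 6-point titration, ~60 µM downward; luminescence read.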
NPC1 prom act: qHTS Assay for NPC1 Promoter Activators; Huh7 NPC1 promoter luciferase reporter, 24 h; Potency, µM (doses to about 9.22 µM), for the others: at the highest dose activation, most hits filed as activators; 320,000 tested, 2.4% active; AID 485313, 2010; note: % of control where 0% means no effect; nearly all actives have a fitted effect of over 60% in size
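Compounds in DMSO were transferred onto Huh7 NPC1-luciferase reporter cells pre-incubated 2 h; after 24 h at 37 °C, Amplite reagent was dispensed and luminescence recorded 10 min later.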
ELG1 genotox: qHTS screen for small molecules that induce genotoxicity in human embryonic kidney (HEK293T) cells expressing luciferase-tagged ELG1; 330,000 tested, 1.3% active; HEK293T ELG1-luciferase reporter, luminescence, 16 h; Potency, µM (series often up to 46 µM), inactives show at the top dose activity change, positive = activation, actives largely listed as activators; note: % of control where 0% means no effect; nearly all actives have a fitted effect of over 60% in size
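Screening used a luciferase reporter fused to human ELG1 in HEK293T cells. Luminescence was read on a CCD plate imager after 16 hr exposure and 30 min ONE-Glo incubation.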
ELG1 repair inh: qHTS screen for small molecules that inhibit ELG1-dependent DNA repair in human embryonic kidney (HEK293T) cells expressing luciferase-tagged ELG1 | 330,000 tested, 2.3% active | Potency, µM (highest dose often 46.1 µM), inactives show top-dose activity change, negative = inhibition, usual class: inhibitors | HEK293T ELG1-luciferase reporter, luminescence, 16 h; DNA damage induced by 5-fluorouridine; note: % is set by controls: 0 for no effect and ±100 for the full control effect; nearly all actives have a fitted effect of over 55% in size
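In this reporter screen, reduction of luminescence relative to DMSO vehicle indicated activity. Compounds and 5-fluorouridine were added together to 2,000 cells per well, incubated for 16 hr at 37 °C, then developed with ONE-Glo.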
Starred values were filed as active, the others as inactive; u = inconclusive; x = no result given; [ ] = dose if it differs, or a comment. Rows were chosen to be rich in hits. Some 9.3% of all compounds tested hit in one or more screens of this group. Calls come from the whole dose curve; as a rule, active = well fitted curve in the direction sought with a large enough effect; inconclusive = small, poorly fitted or top-dose-only effect, or another doubt; inactive = no such curve, though single readings can be large; an effect the other way counts as inactive or inconclusive. Potency is the fitted concentration of half-maximal effect.

SMILES	SMN2 splice up	Rab9 prom act	FLuc modulator	NPC1 prom act	ELG1 genotox	ELG1 repair inh
CN(CC1CCCN(CCc2ccc(Cl)cc2)C1)C(=O)CC(F)(F)F (configuration not stated)	x	4.7%	0.9%	-5.9%	-0.8%	-6.1%
O=C(Nc1ccc2oc(-c3cccnc3)nc2c1)c1ccc(Br)o1	-25.7%	-0.5%	-11.2%	6.1%	7.8%	-4.0%
CC(C)(C)C(=O)/C(=C\c1ccc([N+](=O)[O-])cc1)n1cncn1	-114.2%	-34.8%	-16.1%	-32.5%	-11.7%	11.6µM*
O=C1C(c2c(O)[nH]c3ccccc23)=Nc2ccccc21	-15.7%	u	-28.9%	20.1%	x	x
COc1cc(C(CC(=O)N2CCOCC2)c2c(OC)cc(OC)c3ccc(=O)oc23)cc(OC)c1OC (configuration not stated)	x	-1.9%	-1.2%	-3.8%	5.9%	u
CN(C)S(=O)(=O)c1cccc(NC(=O)c2cc(-c3cccs3)nc3ccccc23)c1	-13.8%	1.1%	u	-3.9%	-6.7%	7.31µM*
CCC(CO)Oc1cc(NCc2ccccc2F)c2ncn(C(C)C)c2c1 (configuration not stated)	x	-2.8%	-1.2%	-1.1%	3.7%	u
CC(=O)NN1C(=O)/C(=C\c2ccc(O)cc2)SC1=S	x	-10.7%	16.9µM*	5.4%	4.4%	2.8%
Cc1ccc(-c2noc(CSc3nnc(-c4ccncc4)n3-c3ccc(C)cc3)n2)cc1	-10.2%	-6.4%	-3.3%	-7.8%	-10.8%	-26.1%
O=C(NCCN1CCOCC1)C(=O)NCC1OCCN1S(=O)(=O)c1cc(F)ccc1F (configuration not stated)	x	2.2%	1.7%	1.4%	-1.1%	0.7%
CC(=O)Nc1ccc(NC(=O)c2cc(-c3ccccc3)nc3ccccc23)cc1	x	7.4%	u	11.7%	-10.3%	u
COc1ccccc1-n1cnc2cc(NCc3ccco3)ccc21	7.1%	5.0%	19µM*	-3.0%	u	u
Cc1nc2c(-c3ccccc3)cnn2c(N)c1-c1ccccc1	x	16.2%	0.213µM*	u	u	u
O=C(O)COc1ccc2c(c1)O/C(=C\c1ccco1)C2=O	x	1.2%	u	-0.7%	0.4%	24.3%
O=C(/C=C/c1cccc([N+](=O)[O-])c1)Nc1cccc(NC(=O)c2ccco2)c1	-1.3%	7.3%	19µM*	1.8%	-5.0%	20.6µM*
O=C(N/N=C\c1ccccn1)c1ccccc1O	18.0%	13.5%	12µM*	-0.1%	u	u
C/C(=N\Nc1cccc2cccnc12)c1ccccc1O	25.1µM*	u	1.2µM*	14.5%	u	u
CC(=O)c1cccc(N=Nc2c(-c3ccccc3)[nH]n(-c3ccccc3)c2=O)c1	-16.3%	-7.1%	u	-6.8%	-8.1%	8.2µM*
CCOc1ccccc1-c1nc(-c2ccc(-c3ccccc3)nc2OCC)no1	1.4%	x	-0.4%	x	x	x
CNC(=O)c1ccsc1NC(=O)c1sc2ccccc2c1Cl	12.6µM*	u	3.79µM*	u	14.8%	u
COc1ccccc1NC(=O)NCC1(N(C)C)CCCCC1	x	4.4%	-0.4%	-3.3%	4.1%	10.9%
CCOC(=O)c1ccc(Nc2ncnc3nc[nH]c23)cc1	10µM*	u	u	u	u	u
COc1cccc(NC(=O)C(=O)NCC2CCCN2S(=O)(=O)c2ccccc2)c1 (configuration not stated)	x	u	15.1µM*	15.7%	2.9%	u
O=C(Nc1nc2ccccc2[nH]1)c1ccc(OC(F)F)cc1	x	0.282µM*	0.536µM*	0.126µM*	1.46µM*	u
Cc1nc2ccc(S(=O)(=O)CCC(=O)Nc3ccccc3C)cc2s1	x	x	-0.8%	x	x	x
SMILES	SMN2 splice up	Rab9 prom act	FLuc modulator	NPC1 prom act	ELG1 genotox	ELG1 repair inh
CCOc1ccc(C(=O)NCCc2csc(-c3cccc(F)c3)n2)cc1OCC	x	x	-11.8%	x	x	x
Cc1cc(Cl)c2oc(C(=O)NC3CCC(O)CC3)c(C)c2c1 (configuration not stated)	x	8.7%	-17.7%	2.5%	u	u
CCCc1nnc(NC(=O)c2cc(=O)c3ccccc3o2)s1	3.4%	x	u	x	x	x
COc1ccc2c(c1)CC/C(=C/c1ccncc1)C2=O	-58.1%	-13.6%	13.5µM*	-2.3%	-0.3%	-23.7%
CCOc1ccc(CCNC(=O)CSc2cc(=O)n(C)c3ccccc23)cc1OCC	-0.5%	0.9%	-6.5%	1.1%	1.8%	-10.4%
Cc1noc(-c2ccc(-c3noc(-c4ccc(C(F)(F)F)cc4)n3)cc2)n1	x	x	-3.9%	x	x	x
Cc1ccc(S(=O)(=O)N2C(=O)CCC2C(=O)O/N=C(\N)c2ccc([N+](=O)[O-])cc2)cc1 (configuration not stated)	x	0.9%	4.7%	-5.3%	0.5%	-12.3%
O=C1N=C(N2CCN(c3cccc4ccccc34)CC2)S/C1=C/c1cccs1	-15.0%	0.8%	0.3%	11.0%	-7.9%	8.2µM*
Cn1nc(C(=O)Nc2nc3ccccc3[nH]2)c2ccccc2c1=O	13.8%	u	-16.9%	12.8%	3.5%	17.8%
COCC(C)NC(=O)CSc1nc(-c2ccccc2)c(-c2ccccc2)o1 (configuration not stated)	-19.3%	1.2%	0.9%	-2.8%	-4.5%	u
O=[N+]([O-])c1ccc(-c2ccc(/C=N/n3cnnc3)o2)c(Br)c1	x	-0.6%	3.5%	-3.3%	-10.4%	7.1%
COc1ccc(NC(=O)c2ccc3ncsc3c2)cc1	x	1.41µM*	8.49µM*	3.16µM*	u	u
O=C(Nc1nc2ccccc2s1)c1ccccc1	3.55µM*	0.447µM*	1.69µM*	1µM*	1.03µM*	u
Oc1ccc(/C=N/Nc2cccc(Cl)n2)c(O)c1	x	7.7%	5.36µM*	u	u	u
O=C(/C=C/c1ccc([N+](=O)[O-])cc1)c1cccs1	x	11.9%	-17.1%	-1.0%	4.9%	-1.7%
CC(C)CN(C(=O)C1CC1)C1CCS(=O)(=O)C1 (configuration not stated)	x	-2.6%	-2.1%	2.8%	-0.8%	7.6%
COc1ccc(/C=C/C(=O)NC(=S)Nc2ccccn2)cc1	x	0.891µM*	u	1.26µM*	u	u
Cc1ccccc1N=Nc1c(O)n(C)c2ccccc12	x	2.4%	-16.2%	1.4%	-2.1%	5.8%
N/C(=N\OC(=O)c1ccc(Cl)cc1[N+](=O)[O-])c1ccccn1	x	u	3.38µM*	u	20.6µM*	u
Cc1ccc(CNc2ccc3c(c2)ncn3C(C)C)cc1	x	2.82µM*	6.01µM*	2.24µM*	9.2µM*	u
